Screen size: about 5,500 compounds; about 2,000 (36%) were called active. Inconclusive results (about 18%) are left out. Rule as the data show it: active = normalized growth mostly below about 0.91 (no sharp cut-off); inconclusive = no clear call, values can overlap the other calls; inactive = mostly above about 0.92. This is one part of the list.
Experiment: chemical genetic growth profiling, strain panel (AID 1159580);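 also: tested at 20 µM; growth read once vehicle control cultures reached saturation at 30 °C; 1 = growth at the plate median or of vehicle wells; lower values mean less growth of the strain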
Conditions: growth OD

Measured: normalized growth

CC1CC2C3CC(F)C4=CC(=O)C=CC4(C)C3(F)C(O)CC2(C)C1(O)C(=O)CO (centres undefined)
inactive: S. cerevisiae deletion strains, locus YJR043C, strain POL32, active compounds read low 1.08 | S. cerevisiae deletion strains, locus YJR075W, strain HOC1, active compounds read low 1.02 | S. cerevisiae deletion strains, locus YKL009W, strain mrt4, active compounds read low 1.01 | S. cerevisiae deletion strains, locus YKL068W, active compounds read low 1.01 | S. cerevisiae deletion strains, locus YKL085W, strain MDH1 (second series), active compounds read low 1.01 | S. cerevisiae deletion strains, locus YKL085W, strain MDH1, active compounds read low 1.01 | S. cerevisiae deletion strains, locus YKL160W, strain elf1, active compounds read low 0.984 | S. cerevisiae deletion strains, locus YKL190W, strain CNB1, active compounds read low 1.02 | S. cerevisiae deletion strains, locus YKR001C, strain vps1, active compounds read low 1.03 | S. cerevisiae deletion strains, locus YKR026C, strain gcn3, active compounds read low 0.998 | S. cerevisiae deletion strains, locus YKR091W, strain srl3, active compounds read low 1 | S. cerevisiae deletion strains, locus YLL001W, strain dnm1, active compounds read low 0.984 | S. cerevisiae deletion strains, locus YLL026W, active compounds read low 0.997 | S. cerevisiae deletion strains, locus YLL041C, strain sdh2, active compounds read low 0.999 | S. cerevisiae deletion strains, locus YLR027C, strain aat2, active compounds read low 0.997 | S. cerevisiae deletion strains, locus YLR039C, strain RIC1, active compounds read low 1.08 | S. cerevisiae deletion strains, locus YLR058C, strain SHM2, active compounds read low 1.02 | S. cerevisiae deletion strains, locus YLR102C, strain apc9, active compounds read low 1.02 | S. cerevisiae deletion strains, locus YLR221C, strain rsa3, active compounds read low 0.985 | S. cerevisiae deletion strains, locus YLR258W, strain gsy2, active compounds read low 0.995 | S. cerevisiae deletion strains, locus YLR262C, strain YPT6 (second series), active compounds read low 0.984 | S. cerevisiae deletion strains, locus YLR262C, strain YPT6, active compounds read low 1.08 | S. cerevisiae deletion strains, locus YLR268W, strain sec22, active compounds read low 1.02 | S. cerevisiae deletion strains, locus YLR320W, strain mms22, active compounds read low 0.993 | S. cerevisiae deletion strains, locus YLR330W, strain CHS5, active compounds read low 1.02 | S. cerevisiae deletion strains, locus YLR342W, strain FKS1 (second series), active compounds read low 1.1 | S. cerevisiae deletion strains, locus YLR342W, strain FKS1, active compounds read low 0.991 | S. cerevisiae deletion strains, locus YLR357W, strain rsc2, active compounds read low 1.01 | S. cerevisiae deletion strains, locus YLR370C, strain arc18, active compounds read low 1 | S. cerevisiae deletion strains, locus YLR371W, strain rom2, active compounds read low 1.01 | S. cerevisiae deletion strains, locus YLR384C, strain iki3, active compounds read low 0.986 | S. cerevisiae deletion strains, locus YLR418C, strain cdc73, active compounds read low 1 | S. cerevisiae deletion strains, locus YML016C, strain PPZ1, active compounds read low 1.02 | S. cerevisiae deletion strains, locus YML032C, strain rad52, active compounds read low 1.05 | S. cerevisiae deletion strains, locus YML120C, strain ndi1, active compounds read low 1 | S. cerevisiae deletion strains, locus YML124C, strain tub3, active compounds read low 1.02 | S. cerevisiae deletion strains, locus YMR058W, strain fet3, active compounds read low 1.01 | S. cerevisiae deletion strains, locus YMR078C, strain ctf18, active compounds read low 1.02 | S. cerevisiae deletion strains, locus YMR125W, strain sto1, active compounds read low 0.986 | S. cerevisiae deletion strains, locus YMR129W, active compounds read low 1 | S. cerevisiae deletion strains, locus YMR205C, strain PFK2, active compounds read low 0.984 | S. cerevisiae deletion strains, locus YMR223W, strain ubp8, active compounds read low 1.04 | S. cerevisiae deletion strains, locus YMR231W, strain pep5, active compounds read low 0.995 | S. cerevisiae deletion strains, locus YMR263W, strain SAP30, active compounds read low 1.04 | S. cerevisiae deletion strains, locus YMR307W, strain GAS1, active compounds read low 1.09 | S. cerevisiae deletion strains, locus YNL067W, strain RPL9B, active compounds read low 1.03 | S. cerevisiae deletion strains, locus YNL071W, strain lat1, active compounds read low 0.999 | S. cerevisiae deletion strains, locus YNL128W, strain TEP1, active compounds read low 1.01 | S. cerevisiae deletion strains, locus YNL153C, strain GIM3, active compounds read low 1.03 | S. cerevisiae deletion strains, locus YNL209W, strain ssb2, active compounds read low 0.996 | S. cerevisiae deletion strains, locus YNL233W, strain BNI4, active compounds read low 1.02 | S. cerevisiae deletion strains, locus YNL248C, strain rpa49, active compounds read low 1.01 | S. cerevisiae deletion strains, locus YNL250W, strain rad50, active compounds read low 1.04 | S. cerevisiae deletion strains, locus YNL271C, strain bni1, active compounds read low 1.03 | S. cerevisiae deletion strains, locus YNL298W, strain CLA4, active compounds read low 1.03 | S. cerevisiae deletion strains, locus YNL307C, strain MCK1, active compounds read low 1.05 | S. cerevisiae deletion strains, locus YNL322C, strain KRE1 (second series), active compounds read low 0.974 | S. cerevisiae deletion strains, locus YNL322C, strain KRE1, active compounds read low 1.02 | S. cerevisiae deletion strains, locus YNR049C, strain mso1, active compounds read low 0.992 | S. cerevisiae deletion strains, locus YNR052C, strain pop2, active compounds read low 1.03 | S. cerevisiae deletion strains, locus YOL006C, strain TOP1, active compounds read low 1.06 | S. cerevisiae deletion strains, locus YOL012C, strain htz1 0.779 | S. cerevisiae deletion strains, locus YOL147C, strain pex11, active compounds read low 1.02 | S. cerevisiae deletion strains, locus YOR001W, strain rrp6, active compounds read low 1.03 | S. cerevisiae deletion strains, locus YOR061W, strain CKA2, active compounds read low 1.02 | S. cerevisiae deletion strains, locus YOR069W, strain VPS5, active compounds read low 1.01 | S. cerevisiae deletion strains, locus YOR070C, strain gyp1, active compounds read low 1 | S. cerevisiae deletion strains, locus YOR080W, strain dia2, active compounds read low 0.995 | S. cerevisiae deletion strains, locus YOR083W, strain WHI5, active compounds read low 0.965 | S. cerevisiae deletion strains, locus YOR106W, strain vam3, active compounds read low 0.97 | S. cerevisiae deletion strains, locus YOR136W, strain idh2, active compounds read low 1.03 | S. cerevisiae deletion strains, locus YOR144C, strain elg1, active compounds read low 1.02 | S. cerevisiae deletion strains, locus YOR184W, strain ser1, active compounds read low 1.08 | S. cerevisiae deletion strains, locus YOR265W, strain rbl2, active compounds read low 1.01 | S. cerevisiae deletion strains, locus YOR270C, strain vph1, active compounds read low 0.928 | S. cerevisiae deletion strains, locus YOR290C, strain snf2, active compounds read low 0.988 | S. cerevisiae deletion strains, locus YOR316C, strain cot1, active compounds read low 1.03 | S. cerevisiae deletion strains, locus YPL051W, strain arl3, active compounds read low 0.989 | S. cerevisiae deletion strains, locus YPL055C, strain LGE1, active compounds read low 1.09 | S. cerevisiae deletion strains, locus YPL078C, strain atp4, active compounds read low 1.03 | S. cerevisiae deletion strains, locus YPL106C, strain sse1, active compounds read low 0.957 | S. cerevisiae deletion strains, locus YPL240C, strain hsp82, active compounds read low 1 | S. cerevisiae deletion strains, locus YPL241C, strain CIN2, active compounds read low 1.02 | S. cerevisiae deletion strains, locus YPR119W, strain clb2, active compounds read low 1.01 | S. cerevisiae deletion strains, locus YPR141C, strain kar3, active compounds read low 1.02 | S. cerevisiae deletion strains, locus YPR163C, strain tif3, active compounds read low 1.04 | S. cerevisiae deletion strains, locus YPR167C, strain met16, active compounds read low 1.01 | S. cerevisiae deletion strains, strain wtn01, active compounds read low 1.02 | S. cerevisiae strains, strain wild type, active compounds read low 1.03
